DUX4 txn inh: blocks DUX4-driven transcriptional activation; 293T-iDUX4 ZSCAN4-Gaussia luciferase reporter, 24 h; stronger effect = lower value; 37,000 tested, 0.8% active; activity change, negative = inhibition, % (test concentration not listed);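 active = mean inhibition of at least 10% in the main channel, exceeding the control channel by a set limit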
Large screens that a line does not name were inactive; ! = not active in a repeat. The entries come from a sample that favours hits as a whole.

CN1CCN(C(=O)C[C@@H]2C[C@@H]3c4cc(NS(C)(=O)=O)ccc4O[C@@H]3[C@@H](CO)O2)CC1	none
CCC(=O)N1[C@H](C#N)[C@H](c2ccccc2-c2ccccc2)[C@@H]1CO	none
COc1ccc(S(=O)(=O)N2C[C@@H](O)COC[C@@H]3O[C@H](CC(=O)N[C@@H]4CCN(Cc5ccccc5)C4)CC[C@H]32)cc1	none
CCCN1[C@H](CO)[C@H](c2ccc(C#Cc3ccccc3)cc2)[C@@H]1CNC1CCCC1	none
O=C(C[C@H]1C[C@H]2c3cc(NC(=O)Cc4ccncc4)ccc3O[C@H]2[C@H](CO)O1)NCc1cccc(F)c1	DUX4 txn inh -30
C[C@@H]1COCc2cn(nn2)CC[C@@H](Cc2ccccc2)C(=O)N1	none
CN(C)CC(=O)N1[C@H](CO)[C@@H](c2ccccc2)C12CN(C(=O)C1CCCC1)C2	none
O=C(c1ccc(F)cc1)N1CC[C@@H]2[C@H](CO)Nc3ccc(C#Cc4ccc(F)cc4)cc3[C@@H]21	DUX4 txn inh -20
O=C(c1cccc(F)c1)N1CC[C@@H]2[C@H](CO)Nc3ccc(-c4ccccc4F)cc3[C@@H]21	DUX4 txn inh -32
COc1ccc2c3c([nH]c2c1)[C@H](CO)N(C(=O)c1ccncc1)CC31CN(Cc2cccnc2)C1	none
CN1c2ccc(-c3cccc(F)c3)cc2[C@H]2[C@H](CCN2C(=O)c2ccncc2)[C@@H]1CO	none
COc1ccccc1CN1CC[C@@H]2[C@H](CO)Nc3ccc(C#Cc4ccccc4)cc3[C@@H]21	none
C[C@@H]1CN([C@H](C)CO)C(=O)c2ccccc2-c2ccccc2CO[C@H]1CN(C)S(=O)(=O)c1cccc(F)c1	none
C[C@H](CO)N1C[C@H](C)[C@H](CN(C)S(=O)(=O)c2cccc(F)c2)OCc2ccccc2-c2ccccc2C1=O	DUX4 txn inh -21
O=C(C[C@@H]1C[C@H]2c3cc(NC(=O)Cc4ccncc4)ccc3O[C@H]2[C@@H](CO)O1)NCc1cccc(F)c1	none
C[C@@H]1CN([C@H](C)CO)C(=O)c2cc(NS(C)(=O)=O)ccc2O[C@@H](C)CCCCO[C@H]1CN(C)S(=O)(=O)c1ccccc1	none
O=C(c1cccc(F)c1)N1CC[C@@H]2[C@H]1c1cc(-c3cccc(F)c3)ccc1N[C@@H]2CO	none
O=C(C[C@@H]1C[C@H]2c3cc(NC(=O)Cc4ccncc4)ccc3O[C@H]2[C@@H](CO)O1)NCc1ccc(-c2ccccc2)cc1	DUX4 txn inh -31
N#Cc1cccc(-c2ccc(C3[C@@H]4CN(C(=O)Cc5ccncc5)C[C@H]3N4)cc2)c1 (some centres not stated)	DUX4 txn inh -26!
O=C1CN(S(=O)(=O)Cc2ccccc2)C[C@@H]2[C@H](c3ccc(C#CCC4CCCC4)cc3)[C@@H](CO)N12	none
O=C(c1ccc(F)cc1)N1CC[C@@H]2[C@H]1c1cc(C#Cc3ccccc3F)ccc1N[C@@H]2CO	none
Cc1cccc(S(=O)(=O)N(C)C[C@@H]2OCc3ccccc3-c3c(n(C)c4ccccc34)C(=O)N([C@@H](C)CO)C[C@H]2C)c1	DUX4 txn inh -53
COc1ccccc1CNC(=O)C[C@H]1C[C@H]2c3cc(NC(=O)CN(C)C)ccc3O[C@H]2[C@H](CO)O1	none
C[C@H]1CN([C@@H](C)CO)C(=O)c2c(c3ccccc3n2C)-c2ccccc2CO[C@H]1CN(C)S(C)(=O)=O	none
COCC(=O)N1[C@@H](CO)[C@@H](c2ccccc2)C12CN(C(=O)NC1CCCC1)C2	none
Cc1noc(C)c1NC(=O)Nc1ccc2c(c1)C(=O)N([C@H](C)CO)C[C@@H](C)[C@H](CN(C)Cc1ccc3c(c1)OCO3)OCCCC[C@H](C)O2	none
Cc1cccc(S(=O)(=O)N(C)C[C@H]2OCc3ccccc3-c3c(n(C)c4ccccc34)C(=O)N([C@H](C)CO)C[C@H]2C)c1	DUX4 txn inh -29
COc1cccc(C#Cc2ccc3c(c2)[C@@H]2[C@@H](CCN2C(=O)c2ccc(F)cc2)[C@@H](CO)N3)c1	none
O=C(c1cccc(F)c1)N1CC[C@@H]2[C@H](CO)Nc3ccc(C#CC4CC4)cc3[C@@H]21	none
C[C@H](CO)N1C[C@H](C)[C@@H](CN(C)S(=O)(=O)c2ccc(F)cc2)OCc2ccccc2-c2c(n(C)c3ccccc23)C1=O	none
COc1ccc(NC(=O)N[C@@H]2CC[C@H](CC(=O)NC3CCCCC3)O[C@H]2CO)cc1	none
Cc1ccccc1S(=O)(=O)N1[C@@H]2CNC[C@H]1C2c1ccc(-c2cccc(C#N)c2)cc1 (some centres not stated)	none
COc1ccccc1CNC(=O)C[C@H]1C[C@@H]2c3cc(NS(C)(=O)=O)ccc3O[C@@H]2[C@H](CO)O1	none
CCCC(=O)N1CC2(CCN(C(=O)NC(C)C)CC2)c2c(n(C)c3cc(OC)ccc23)[C@H]1CO	none
CCC(=O)N1CC2(C1)CN(C(C)=O)[C@H](CO)c1[nH]c3cc(OC)ccc3c12	none
O=C(C[C@@H]1C[C@@H]2c3cc(NC(=O)Cc4ccncc4)ccc3O[C@@H]2[C@@H](CO)O1)NCc1cccc(F)c1	none
N#Cc1ccc(-c2ccc([C@H]3[C@@H](CO)N4C(=O)CN(C(=O)C5CCCCC5)C[C@@H]34)cc2)cc1	none
COc1ccccc1C#Cc1ccc2c(c1)[C@@H]1[C@@H](CCN1C(=O)c1ccc(F)cc1)[C@@H](CO)N2	none
C/C=C/c1cccc(-c2nc(C(=O)N(C)C)cc3c2[C@@H](CCO)N([S@](=O)C(C)(C)C)C3)c1	none
O=C(C[C@H]1CC[C@@H]2[C@H](COC[C@@H](O)CN2CC2CCCCC2)O1)NCc1ccc(Cl)cc1	none
N#Cc1ccc(-c2ccc([C@H]3[C@H]4CN(C(=O)Cc5ccccc5)CC(=O)N4[C@H]3CO)cc2)cc1	none
Cc1cccc(-c2ccc(C3[C@@H]4CN(C(=O)Cc5ccncc5)C[C@H]3N4)cc2)c1 (some centres not stated)	none
COc1ccc2c3c(n(C)c2c1)[C@H](CO)N(C(=O)c1ccc(F)cc1)CC31CN(C(C)=O)C1	none
O=C(C1CC1)N1CC2(C1)[C@H](c1ccccc1)[C@@H](CO)N2Cc1cncnc1	none
C[C@H](CO)N1C[C@H](C)[C@@H](CN(C)S(=O)(=O)c2cccc(C#N)c2)OCc2ccccc2-c2c(n(C)c3ccccc23)C1=O	none
CCCNC(=O)N1[C@H](CNC(C)=O)[C@@H](c2ccccc2)[C@@H]1CO	none
C[C@H](CO)N1C[C@H](C)[C@@H](CN(C)S(C)(=O)=O)OCc2ccccc2-c2c(n(C)c3ccccc23)C1=O	none
O=C1N[C@H](Cc2ccccc2)COCn2nncc2CC[C@@H]1Cc1ccccc1	none
C[C@H](CO)N1C[C@H](C)[C@H](CN(C)S(=O)(=O)CC(F)(F)F)OCc2ccccc2-c2c(n(C)c3ccccc23)C1=O	DUX4 txn inh -33
Cc1ccccc1S(=O)(=O)N1C[C@@H]2N[C@H](C1)C2c1ccc(-c2ccc(C#N)cc2)cc1 (some centres not stated)	DUX4 txn inh -69!
O=C(C[C@H]1C[C@@H]2c3cc(NC(=O)Cc4ccncc4)ccc3O[C@@H]2[C@H](CO)O1)NCc1ccc(-c2ccccc2)cc1	none
COc1ccc2c3c(n(C)c2c1)[C@H](CO)N(Cc1ccc(Cl)cc1)CC31CN(C(=O)NC(C)C)C1	none
O=C(c1cccnc1)N1CC[C@@H]2[C@H]1c1cc(C#Cc3cccnc3)ccc1N[C@@H]2CO	DUX4 txn inh -18
CNC(=O)C[C@@H]1CC[C@@H]2[C@H](COc3ccc(NC(=O)c4cnccn4)cc3C(=O)N2C)O1	none
Cc1ccc(CN2CC(=O)N3[C@H](C2)[C@@H](c2ccc(Br)cc2)[C@@H]3CO)cc1	none
CC(=O)N1CC[C@@H]2[C@@H](CO)Nc3ccc(C#Cc4cccnc4)cc3[C@@H]21	none
C[C@H]1CN([C@@H](C)CO)C(=O)c2c(c3ccccc3n2C)-c2ccccc2CO[C@H]1CN(C)S(=O)(=O)CC(F)(F)F	none
O=C(c1ccccn1)N1C[C@H]2[C@@H](c3ccccc31)[C@H](CO)N2C(=O)CC1CC1	none
O=C(C[C@H]1CC[C@@H](NC(=O)C2CCOCC2)[C@@H](CO)O1)NCC1CCCCC1	none

Compound activity deposited in PubChem BioAssay by Broad Institute.
